The results in this text go back to PubChem BioAssay.

“And” between values parts separate entries of the source, which are not always exact repeats. Equal entries are not always repeated. Records with an inconclusive call do not appear. For some assays here: Measured potencies and affinities stand elsewhere. The source made the active and inactive calls.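 The calls were made as follows, unless noted: active = at least 20% inhibition of 6-phosphogluconate dehydrogenase activity; inactive = the rest.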

Test [1] in a line: polyglutamine-triggered caspase-3 activation inhibitors, cell-based (AID 1583). The following applies: polyglutamine-induced caspase-3 activation, cell assay; stronger effect = higher value;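 tested at 10 µM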.
Test [2] in a line: suppressors of polyQ aggregation in yeast, 75Q-TubU reporter (AID 1593). The following applies: Yeast 75Q polyglutamine aggregation reporter.
The nature of test [3]: rescue of polyQ-huntingtin neuronal dysfunction in worms, whole organism, C. elegans mechanosensory neurons, N-terminal huntingtin (AID 1599). The following applies: touch response, stronger effect = higher value.
Test [4] in a line: inhibitors of mitochondrial cytochrome c release, biochemical, purified mitochondria (AID 1603).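 Also: mouse liver mitochondria challenged with calcium chloride; signal normalized to the plate average as 100%.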 The following applies: stronger effect = lower value.
The nature of test [5]: inhibitors of polyQ protein aggregation (AID 1604). The following applies: polyglutamine-induced protein aggregation inhibition assay; stronger effect = higher value; tested at 2.5 µM.
Test [6] is described as follows: enhancers of glutamate uptake in motor neurons, MN-1 cell line (AID 1612).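 Also: tested at 1 µM final; 0% = mean of DMSO vehicle wells on each plate; positive means more glutamate uptake than control and negative means less.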 As to conditions: MN-1 motor neuron cells, stronger effect = higher value.
Test [7] is described as follows: suppressors of polyglutamine aggregation in yeast, 75Q-TubH (AID 1616). The following applies: S. cerevisiae 75Q-TubH polyglutamine aggregation suppression; stronger effect = higher value.
Test [8] deals with 6-phosphogluconate dehydrogenase, decarboxylating (Homo sapiens) (UniProt P52209). As to the kind of experiment: 6PGD enzyme inhibitors, primary screen, biochemical, human, recombinant enzyme, NADPH absorbance (AID 1159550). The following applies: recombinant 6PGD, NADPH absorbance 341 nm; at 10 µM; stronger effect = higher value.
Test [9] can be described thus: differential killing of epithelial or mesenchymal cells, primary screen, imaging, PC-3E GFP, TEM4-18 mCherry, co-culture (AID 1345086;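 active = compounds killing one labelled cell type while sparing the other, by normalised counts and ratio limits, not self-fluorescent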;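 as to all read-outs here: cells exposed to compound for 72 h before imaging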;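 as to red/green cell ratio (normalised): normalised mesenchymal count divided by normalised epithelial count so high means epithelial killing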). As to conditions: imaging cell counts, at 1 µM; for red/green cell ratio (normalised): actives lie on both sides, counts scaled to control wells, 1 = unselective.
Test [10] in a line: liver-stage malaria parasite growth inhibition, primary screen, cell-based, HepG2, luciferase luminescence, HepG2 viability (AID 624349; in the data active = parasite load remaining mostly below about 12%, no sharp cut-off; inactive = mostly above about 10%;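 also: 100% = mean of DMSO negative control wells on the same plate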). As to conditions: P. berghei liver stage in HepG2, luciferase luminescence, concentration not given here; parasite load remaining: stronger effect = lower value; viability: measured here: HepG2 viability without parasites.
A short description of test [11]: growth inhibition of DIPG glioma cells, dose response, cell-based, JHH-DIPG-1, MIPE4.0, CellTiter-Glo, qHTS (AID 1347062; cut-off not given, nearly all actives have AC50 up to about 27 µM). As to conditions: JHH-DIPG-1 viability, CellTiter-Glo ATP luminescence. Background: In ATP-based viability assays light output follows the ATP content of the culture.
A short description of test [12]: survival rescue of mitochondrial mutant cells in low glucose, primary screen, MELAS cybrids, Rieske KO mouse fibroblasts, CellTiter-Glo (AID 1508586;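 active = mean z-score across replicates of 1.96 or higher in either the MELAS or the Rieske mutant cell line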;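 also: z relative to plate mean and SD of compound and empty wells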).
Test [13] deals with NAD(+) hydrolase SARM1 (Homo sapiens) (UniProt Q6SZW1). As to the kind of experiment: SARM1 TIR NADase inhibitors, cell lysate, NAD-Glo luminescence (AID 1508614;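 active = compound whose remaining NAD level is above about 45 nM, limit read from the data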;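 also: higher remaining NAD means stronger inhibition of SARM1 NADase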). As to conditions: SAM-TIR HEK293T lysate NADase, at 1 µM, stronger effect = higher value.
The target in test [14] is Mitogen-activated protein kinase 7 (Homo sapiens) (UniProt Q13164). The test is described as follows: ERK5 transactivation activators in reporter cells, primary screen, cell-based, HTS (AID 1508626;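 active = luciferase signal above three times the same-plate solvent-only control wells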;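 also: luciferase driven by Gal4-ERK5 fusion binding five Gal4 sites before minimal TATA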). The following applies: HeLa Gal4-ERK5 transactivation, 18 h, at 5 µM, stronger effect = higher value.
Test [15] is described as follows: viability rescue of complex I mutant cybrids, primary screen, cell-based, galactose medium, ATP luminescence (AID 1645843;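 active = z-score of at least 1.8 in each of two replicates, scored against plate mean and spread of sample wells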;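 also: positive z means more ATP and so rescue of galactose-driven cybrid death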). The following applies: complex I mutant cybrid cells, 72 h, stronger effect = higher value.
Test [16] is described as follows: sensitizers of A549 cells to miR-34 induction, primary screen, imaging, A549 dox-inducible miR-34, nuclei and caspase counts (AID 1347080;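 active = compounds whose cell count with miR-34 switched on is under 0.7 times the count with it off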). As to conditions: A549 miR-34 inducible, Hoechst nuclei count, 48 h.
[17] abbreviates: measured here: epithelial PC-3E GFP cell survival.
[18] abbreviates: measured here: mesenchymal TEM4-18 mCherry cell survival.

Sequence of 6-phosphogluconate dehydrogenase, decarboxylating (Homo sapiens) (P52209 whole entry, looked up): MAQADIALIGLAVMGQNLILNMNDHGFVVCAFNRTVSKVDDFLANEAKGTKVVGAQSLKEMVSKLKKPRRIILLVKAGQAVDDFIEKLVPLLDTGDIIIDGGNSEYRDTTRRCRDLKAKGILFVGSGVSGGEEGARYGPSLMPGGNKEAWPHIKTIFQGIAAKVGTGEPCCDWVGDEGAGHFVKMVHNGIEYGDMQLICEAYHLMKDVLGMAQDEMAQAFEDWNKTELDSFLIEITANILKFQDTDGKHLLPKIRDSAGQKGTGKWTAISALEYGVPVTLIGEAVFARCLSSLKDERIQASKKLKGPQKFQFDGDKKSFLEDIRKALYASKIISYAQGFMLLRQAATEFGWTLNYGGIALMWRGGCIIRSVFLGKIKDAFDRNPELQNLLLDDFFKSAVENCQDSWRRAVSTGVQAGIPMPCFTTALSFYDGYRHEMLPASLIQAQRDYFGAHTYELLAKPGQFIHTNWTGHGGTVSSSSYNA
Sequence of Mitogen-activated protein kinase 7 (Homo sapiens) (Q13164 whole entry, looked up, the tested form may be a part): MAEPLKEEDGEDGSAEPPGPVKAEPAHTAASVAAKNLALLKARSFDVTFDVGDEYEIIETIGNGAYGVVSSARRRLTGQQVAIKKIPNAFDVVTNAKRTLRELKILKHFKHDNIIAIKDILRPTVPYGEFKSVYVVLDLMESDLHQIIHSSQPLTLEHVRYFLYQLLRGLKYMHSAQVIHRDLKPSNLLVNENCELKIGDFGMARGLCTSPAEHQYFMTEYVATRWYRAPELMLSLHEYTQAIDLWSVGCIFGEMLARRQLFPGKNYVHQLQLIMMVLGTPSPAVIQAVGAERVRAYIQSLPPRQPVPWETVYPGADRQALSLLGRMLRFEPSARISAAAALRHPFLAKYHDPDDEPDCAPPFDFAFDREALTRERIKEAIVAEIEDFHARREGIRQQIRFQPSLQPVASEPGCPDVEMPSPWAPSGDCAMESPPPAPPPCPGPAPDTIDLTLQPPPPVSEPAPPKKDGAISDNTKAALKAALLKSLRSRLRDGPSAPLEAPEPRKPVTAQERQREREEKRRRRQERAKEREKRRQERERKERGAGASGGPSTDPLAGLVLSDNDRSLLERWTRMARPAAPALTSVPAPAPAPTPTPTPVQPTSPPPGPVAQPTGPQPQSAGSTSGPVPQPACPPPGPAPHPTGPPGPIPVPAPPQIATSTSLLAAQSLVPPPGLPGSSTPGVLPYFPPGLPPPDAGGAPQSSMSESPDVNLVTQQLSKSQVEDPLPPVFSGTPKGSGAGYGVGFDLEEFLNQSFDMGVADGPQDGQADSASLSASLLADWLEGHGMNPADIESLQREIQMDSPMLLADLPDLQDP
Sequence of NAD(+) hydrolase SARM1 (Homo sapiens) (Q6SZW1 whole entry, looked up, the tested form may be a part): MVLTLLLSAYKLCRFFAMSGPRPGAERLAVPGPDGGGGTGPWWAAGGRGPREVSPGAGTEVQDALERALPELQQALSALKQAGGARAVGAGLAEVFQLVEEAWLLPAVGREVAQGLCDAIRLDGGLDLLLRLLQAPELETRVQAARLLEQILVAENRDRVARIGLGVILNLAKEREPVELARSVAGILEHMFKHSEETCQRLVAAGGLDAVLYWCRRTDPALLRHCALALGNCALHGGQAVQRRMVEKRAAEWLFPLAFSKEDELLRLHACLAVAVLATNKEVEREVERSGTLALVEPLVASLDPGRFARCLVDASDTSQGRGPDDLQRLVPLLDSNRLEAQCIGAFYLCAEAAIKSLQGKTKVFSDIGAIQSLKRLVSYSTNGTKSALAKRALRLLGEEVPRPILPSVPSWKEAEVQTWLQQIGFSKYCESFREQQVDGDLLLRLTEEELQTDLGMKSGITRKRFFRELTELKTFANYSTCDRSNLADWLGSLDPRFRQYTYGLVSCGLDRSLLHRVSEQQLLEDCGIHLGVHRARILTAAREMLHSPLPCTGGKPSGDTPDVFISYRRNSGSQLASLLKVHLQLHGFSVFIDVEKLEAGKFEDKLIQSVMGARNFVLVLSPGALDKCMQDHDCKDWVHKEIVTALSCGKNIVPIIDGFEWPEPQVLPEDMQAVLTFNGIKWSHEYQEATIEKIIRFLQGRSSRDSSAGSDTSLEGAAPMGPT

Take `C[C@]12CCC3c4ccc(OS(=O)(=O)O)cc4CCC3C1CC[C@H]2O` (some centres undefined): the values for the inhibition in [1] and in test [8] were 8.2% and 3.17% (inactive), respectively. Moreover, in test [2], the score is 1.49. This molecule yielded a rescue above control in test [3] of 11.3. Further, in test [4], the cytochrome c release ratio turned out to be 0.9. The molecule also yielded an inhibition of aggregation in test [5] of 68.5%. For the same molecule, the glutamate uptake change in test [6] is -12.2%. The aggregation suppression score in [7] amounted to 1.25. Moreover, in test [9], the red/green cell ratio (normalised) is 0.87 (inactive). Further, the normalised cell number in [9] (setting [17]) amounted to 1.3; in test [9] (setting [18]), 1.13.
As to `CCN1CCCC1CNC(=O)c1cc(S(N)(=O)=O)ccc1OC` (centres undefined), the inhibition (as a rule, the change of the read-out against control, counted positive when it falls) was 17.6% in test [1] and -9.64% (inactive) in test [8]. Further, the score in [2] turned out to be 1.43. In test [3], this molecule yielded a rescue above control of 3.11. In [4], the cytochrome c release ratio was determined as 0.88. For the same molecule, the inhibition of aggregation in test [5] was found to be 59.1%. The glutamate uptake change in test [6] is -6.59%. The molecule further returned an aggregation suppression score in test [7] of 1.43. For the same molecule, the parasite load remaining in test [10] was 39.8% (inactive) and 78.3% (inactive). Also, the viability – broadly, a read-out of living cells in per cent, often relative to untreated cells – in [10] was 52.6% and 93.4%. The molecule was called inactive in [11]. Also, the z-score in test [12] (MELAS cybrid survival, CellTiter-Glo 48 h, stronger effect = higher value) is -0.0383 (inactive) and -0.359 (inactive); in test [12] (Rieske KO mouse fibroblast survival, CellTiter-Glo 72 h), 0.0677 and 0.0684; in [15] it was 0.32 (inactive) and 0.4 (inactive) and 0.185 (inactive). Besides, in test [13], the remaining NAD was 10 nM (inactive). For the same molecule, the luciferase signal in test [14] is 56 AU (inactive).
For `C=NC(C(=O)NC1C(=O)N2C1SC(C)(C)C2C(=O)O)c1ccccc1` (centres undefined), the figures for the inhibition in test [1] and in test [8] were 15.2% and -2.44% (inactive), respectively. The score in test [2] was 0.85. The molecule further had a rescue above control in test [3] of -2.5. The cytochrome c release ratio in [4] was 0.48. The inhibition of aggregation in test [5] worked out at 82%. Moreover, the glutamate uptake change in test [6] is 4.77%. The same molecule yielded an aggregation suppression score in test [7] of 0.649. Besides, the parasite load remaining in [10] was 130% (inactive). Further, the viability in test [10] stood at 74.4%. Besides, the red/green cell ratio (normalised) in test [9] is 1.12 (inactive). Besides, the values for the normalised cell number in test [9] (setting [17]) and in [9] (setting [18]) were 0.88 and 0.99, respectively.
Turning to `O=C(Nc1ccccc1)Nc1ccccc1`, the inhibition in test [8] was 0.726% (inactive). Besides, the red/green cell ratio (normalised) in [9] was 0.79 (inactive). Besides, the normalised cell number in [9] (setting [17]) worked out at 1.16; in [9] (setting [18]), 0.91. Moreover, the luciferase signal in test [14] is 108 AU (inactive).
`O=C(O)c1cc([N+](=O)[O-])ccc1NCCCc1ccccc1`: the inhibition is 58.5% in [1] and 11.2% (inactive) in [8]. The score in test [2] stood at 0.73. Also, in [3], the rescue above control amounted to 1.37. Further, in test [4], the cytochrome c release ratio is 0.78. Also, the inhibition of aggregation in [5] worked out at 4.16%. The glutamate uptake change in [6] came to 5.28%. In test [7], this molecule registered an aggregation suppression score of 0.265. For the same molecule, the fold change in [16] (stronger effect = lower value, cell number ratio, induced over uninduced) was 1.03 (inactive) and 0.858 (inactive) and 0.935 (inactive); in [16] (measured here: relative caspase fold change +Dox/-Dox), 1.22 and 0.934 and 0.883. In addition, the cell count in test [16] (measured here: total cells with miR-34 induction, stronger effect = lower value) is 10800 and 5570 and 8160; in [16] (measured here: total cells without miR-34 induction), 10500 and 6480 and 8730. In test [15], the z-score is 0.305 (inactive) and -0.425 (inactive).
Consider `CC1(C)CC2C1CCC1(C)OC1CCC2(C)O` (centres undefined), for which the inhibition in test [8] is 19.1% (inactive). Further, the red/green cell ratio (normalised) in test [9] was 1.05 (inactive). For the same molecule, the normalised cell number worked out at 0.98 in test [9] (setting [17]) and 1.02 in test [9] (setting [18]). The luciferase signal in test [14] was 620 AU (active).
Regarding `O=C1c2ccc(O)c(O)c2C(=O)c2c(O)ccc(O)c21`, the inhibition in test [1] was -8.08%; in test [8] it was 4.26% (inactive). Further, the score in [2] is 1.47. Also, the cytochrome c release ratio in test [4] was 0.18. This molecule also gave an inhibition of aggregation in test [5] of 38.2%. Besides, the glutamate uptake change in [6] came out at 32%. In [7], the aggregation suppression score was found to be 0.505. Also, in test [9], the red/green cell ratio (normalised) was 1.12 (inactive). Moreover, the normalised cell number in test [9] (setting [17]) came to 0.82; in [9] (setting [18]) it was 0.92. Moreover, the luciferase signal in test [14] is 76 AU (inactive).
